Data: PubChem BioAssay
A number with no mark means an inactive call. Active and inactive are the calls of the source.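 How the source made its calls, unless noted: active means luciferase signal above three times the same-plate solvent-only control wells; inactive means the rest.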 Starred links: 1 amine or outer side, 2 acyl side, 3 side chain; linkers in the order of their positions; H or OH if unused. Positions of bridges follow the written chain, without caps; N, C: chain ends. Non-standard residues stand in square brackets, D forms with d. Residues, ends and D or L forms follow the SMILES beside them. Chains are numbered I, II in the order given. Actinocin(9to1) = Cc1c2oc3c(C)ccc(C(=O)[*:1])c3nc-2c(C(=O)[*:2])c(N)c1=O; NMeV = CN[C@H](C(=O)O)C(C)C; Sar = CNCC(=O)O

Legend:
[1] = target: NAD(+) hydrolase SARM1 (Homo sapiens) (UniProt Q6SZW1); experiment: blocking NAD cleavage by SARM1 SAM-TIR – cell lysate, NAD-Glo luminescence (AID 1508614;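 active means compound whose remaining NAD level is above about 45 nM, limit read from the data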;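 further: higher remaining NAD means stronger inhibition of SARM1 NADase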); conditions: SAM-TIR HEK293T lysate NADase, at 1 µM, active compounds read high
[2] = target: Mitogen-activated protein kinase 7 (Homo sapiens) (UniProt Q13164); experiment: Gal4-ERK5 driven luciferase induction – cell-based, HTS, primary screen (AID 1508626); conditions: HeLa Gal4-ERK5 transactivation, 18 h, at 5 µM, active compounds read high;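 further: luciferase driven by Gal4-ERK5 fusion binding five Gal4 sites before minimal TATA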
Chain of Mitogen-activated protein kinase 7 (Homo sapiens) (Q13164 whole entry, looked up, the tested form may be a part): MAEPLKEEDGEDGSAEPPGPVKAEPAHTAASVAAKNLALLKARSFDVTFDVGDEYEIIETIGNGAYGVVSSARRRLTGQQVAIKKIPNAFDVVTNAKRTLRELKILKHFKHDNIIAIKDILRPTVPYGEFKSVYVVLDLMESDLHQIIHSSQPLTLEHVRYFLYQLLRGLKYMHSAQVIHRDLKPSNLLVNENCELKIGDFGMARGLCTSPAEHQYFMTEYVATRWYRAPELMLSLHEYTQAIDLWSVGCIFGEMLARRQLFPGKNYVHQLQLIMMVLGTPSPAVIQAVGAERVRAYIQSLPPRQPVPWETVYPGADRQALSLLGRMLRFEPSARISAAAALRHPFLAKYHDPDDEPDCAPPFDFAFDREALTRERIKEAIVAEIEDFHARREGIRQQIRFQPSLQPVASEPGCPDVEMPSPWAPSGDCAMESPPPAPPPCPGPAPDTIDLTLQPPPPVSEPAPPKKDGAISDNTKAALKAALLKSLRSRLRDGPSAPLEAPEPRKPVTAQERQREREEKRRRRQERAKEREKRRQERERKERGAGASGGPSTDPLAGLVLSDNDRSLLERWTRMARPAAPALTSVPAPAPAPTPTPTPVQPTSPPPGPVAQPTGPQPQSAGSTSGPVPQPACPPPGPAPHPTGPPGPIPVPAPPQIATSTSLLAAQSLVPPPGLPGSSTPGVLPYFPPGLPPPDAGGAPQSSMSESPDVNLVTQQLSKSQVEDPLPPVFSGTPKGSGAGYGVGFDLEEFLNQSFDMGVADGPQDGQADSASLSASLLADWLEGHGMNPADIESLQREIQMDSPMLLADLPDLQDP

Chain of NAD(+) hydrolase SARM1 (Homo sapiens) (Q6SZW1 whole entry, looked up, the tested form may be a part): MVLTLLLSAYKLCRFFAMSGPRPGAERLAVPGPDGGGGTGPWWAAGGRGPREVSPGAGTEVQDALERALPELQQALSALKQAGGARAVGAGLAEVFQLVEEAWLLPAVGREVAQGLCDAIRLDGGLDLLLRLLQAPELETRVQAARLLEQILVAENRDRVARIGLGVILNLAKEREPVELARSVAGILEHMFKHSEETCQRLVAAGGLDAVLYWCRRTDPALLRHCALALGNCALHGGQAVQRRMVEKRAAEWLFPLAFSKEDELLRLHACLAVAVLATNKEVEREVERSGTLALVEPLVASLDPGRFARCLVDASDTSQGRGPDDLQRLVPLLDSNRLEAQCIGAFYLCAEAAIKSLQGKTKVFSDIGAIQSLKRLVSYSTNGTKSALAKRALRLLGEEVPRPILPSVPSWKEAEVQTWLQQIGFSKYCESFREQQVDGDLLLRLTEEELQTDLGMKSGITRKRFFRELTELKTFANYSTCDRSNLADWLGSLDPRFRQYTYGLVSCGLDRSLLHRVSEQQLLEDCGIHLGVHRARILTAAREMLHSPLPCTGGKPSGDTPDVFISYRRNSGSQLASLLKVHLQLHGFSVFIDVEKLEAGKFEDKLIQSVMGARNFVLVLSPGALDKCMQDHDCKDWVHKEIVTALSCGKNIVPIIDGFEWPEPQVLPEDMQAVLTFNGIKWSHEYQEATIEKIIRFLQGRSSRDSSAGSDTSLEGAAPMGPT

Structure (SMILES) | remaining NAD [1] | luciferase signal [2]
C[C@]12CCC(=O)C=C1CC[C@@H]1[C@@H]2[C@@H](O)C[C@@]2(C)[C@H]1CC[C@]2(O)C(=O)COP(=O)(O)O | 10 nM | 72 AU
COc1c2occc2c(OC)c2c(=O)cc(C)oc12 | 10 nM | 80 AU
CN1CCC(=C2c3ccccc3Sc3ccccc32)CC1 | 83 nM (active) | 64 AU
Cc1cc2cc3c(C)cc(=O)oc3c(C)c2o1 | 10 nM | 104 AU
CCCCOc1cc(C(=O)NCCN(CC)CC)c2ccccc2n1 | 10 nM | 40 AU
CC(N)C(=O)OC(C)(C)Cc1ccc(Cl)cc1 (configuration not stated) | 10 nM | 92 AU
CC1CC(OC(=O)C(O)c2ccccc2)CC(C)(C)N1C (configuration not stated) | 10 nM | 48 AU
CN(C)CCc1c[nH]c2ccc(CS(=O)(=O)N3CCCC3)cc12 | 10 nM | 52 AU
CCOc1ccc(NC(C)=O)cc1 | 10 nM | 68 AU
Cn1c([N+](=O)[O-])cnc1COC(N)=O | 10 nM | 108 AU
O=C1O[C@H](CO)[C@@H](O)[C@H](O)[C@H]1O | 10 nM | 16 AU
Nc1ccc(C(=O)NCC(=O)O)cc1 | 10 nM | 20 AU
CCCCC(CC)CN=C(N)NC(N)=NCCCCCCN=C(N)NC(N)=NCC(CC)CCCC (configuration not stated) | 10 nM | 88 AU
Nc1ccc(S(=O)(=O)Nc2ccc(Cl)nn2)cc1 | 10 nM | 168 AU
Cc1c2oc3c(C)ccc(C(=O)N[C@@H]4C(=O)N[C@H](C(C)C)C(=O)N5CCC[C@H]5C(=O)N(C)CC(=O)N(C)[C@@H](C(C)C)C(=O)O[C@@H]4C)c3nc-2c(C(=O)N[C@@H]2C(=O)N[C@H](C(C)C)C(=O)N3CCC[C@H]3C(=O)N(C)CC(=O)N(C)[C@@H](C(C)C)C(=O)O[C@@H]2C)c(N)c1=O (I: T[dV]P[Sar][NMeV] / II: T[dV]P[Sar][NMeV]; ester I:1-I:C, II:1-II:C; linker I:N-II:N via Actinocin(9to1)) | 10 nM | 16 AU
CC1(C)S[C@@H]2[C@H](NC(=O)C(C(=O)O)c3ccccc3)C(=O)N2[C@H]1C(=O)O (some centres not stated) | 10 nM | 84 AU
Cc1cc(C)cc(OCC2CNC(=O)O2)c1 (configuration not stated) | 10 nM | 72 AU
O=C(OCC(O)CO)c1ccccc1Nc1ccnc2cc(Cl)ccc12 (configuration not stated) | 10 nM | 176 AU (active)
Cc1cc(=O)[nH]c(=S)[nH]1 | 10 nM | 100 AU
Oc1cccc(O)c1 | 10 nM | 20 AU
Cc1cccc(C(=O)O)c1O | 10 nM | 68 AU

Structure (SMILES) | remaining NAD [1] | luciferase signal [2]
O=C1c2c(O)cccc2Cc2cccc(O)c21 | 10 nM | 180 AU
Nc1c2ccccc2nc2ccccc12 | 10 nM | 92 AU
Cc1cccc(N(C)C(=S)Oc2ccc3ccccc3c2)c1 | 10 nM | 112 AU
O=C(CCCCC(=O)Nc1c(I)cc(I)c(C(=O)O)c1I)Nc1c(I)cc(I)c(C(=O)O)c1I | 10 nM | 44 AU
Cc1ccccc1OCC(O)CO (configuration not stated) | 10 nM | 44 AU
CC(=O)OCC(COC(C)=O)OC(C)=O | 10 nM | 8 AU
C=CCSCC1Nc2cc(Cl)c(S(N)(=O)=O)cc2S(=O)(=O)N1 (configuration not stated) | 10 nM | 40 AU
O=C(O)CCC(=O)Nc1ccc(S(=O)(=O)Nc2nccs2)cc1 | 10 nM | 28 AU
C=CCc1ccc(O)c(OC)c1 | 10 nM | 12 AU
C[C@@H]1C[C@H]2[C@@H]3CCC4=CC(=O)C=C[C@]4(C)[C@@]3(F)[C@@H](O)C[C@]2(C)[C@@]1(O)C(=O)COP(=O)(O)O | 10 nM | 32 AU
COCCCOc1cc(C[C@@H](C[C@H](N)[C@@H](O)C[C@H](C(=O)NCC(C)(C)C(N)=O)C(C)C)C(C)C)ccc1OC | 10 nM | 68 AU
CCCCC(=O)O[C@]1(C(=O)CO)[C@@H](C)C[C@H]2[C@@H]3CCC4=CC(=O)C=C[C@]4(C)[C@@]3(F)[C@@H](O)C[C@@]21C | 10 nM | 80 AU
C[N+]12CCC(CC1)C(OC(=O)C(O)(c1ccccc1)c1ccccc1)C2 (configuration not stated) | 10 nM | 48 AU
CC(C)(Sc1cc(C(C)(C)C)c(O)c(C(C)(C)C)c1)Sc1cc(C(C)(C)C)c(O)c(C(C)(C)C)c1 | 10 nM | 40 AU
CN(C)c1ccc2nc3ccc(=[N+](C)C)cc-3sc2c1 | 10 nM | 80 AU
O=C1OCCN1/N=C/c1ccc([N+](=O)[O-])o1 | 10 nM | 56 AU
CCN(CCCCOC(=O)c1ccc(OC)c(OC)c1)C(C)Cc1ccc(OC)cc1 (configuration not stated) | 10 nM | 52 AU
Nc1nc2c(c(=O)[nH]1)N(C=O)C(CNc1ccc(C(=O)N[C@@H](CCC(=O)O)C(=O)O)cc1)CN2 (some centres not stated) | 10 nM | 72 AU
CC1CCC(NC(=O)N(CCCl)N=O)CC1 (configuration not stated) | 10 nM | 44 AU
C/C=C(/C(=C/C)c1ccc(O)cc1)c1ccc(O)cc1 | 10 nM | 72 AU
CCCCCCCCNC(C)C(O)c1ccc(SC(C)C)cc1 (configuration not stated) | 10 nM | 60 AU

Structure (SMILES) | remaining NAD [1] | luciferase signal [2]
Cc1cc(O)cc(C)c1Cl | 10 nM | 32 AU
CCC(Cc1c(I)cc(I)c(N)c1I)C(=O)O (configuration not stated) | 10 nM | 56 AU
Nc1ccc(C(=O)Oc2ccccc2)c(O)c1 | 10 nM | 84 AU
CC(=O)[C@@]1(O)CC[C@H]2[C@@H]3C[C@H](C)C4=CC(=O)C=C[C@]4(C)[C@@]3(F)[C@@H](O)C[C@@]21C | 10 nM | 76 AU
NC(=O)NC(=O)Cc1ccccc1 | 10 nM | 160 AU
CS(=O)(=O)c1ccc([C@@H](O)[C@@H](CO)NC(=O)C(Cl)Cl)cc1 | 23 nM | 44 AU
O=c1cc[nH]c(=S)[nH]1 | 10 nM | 100 AU
Cc1cc(C(C)(C)C)c(O)c(C(C)(C)C)c1 | 10 nM | 20 AU
C=C1c2cccc(O)c2C(O)=C2C(=O)[C@]3(O)C(O)=C(C(N)=O)C(=O)[C@@H](N(C)C)[C@@H]3[C@@H](O)[C@H]12 | 10 nM | 40 AU
NC(=O)N/N=C/c1ccc([N+](=O)[O-])o1 | 10 nM | 36 AU
O=C(O)c1ccccc1C(=O)Nc1ccc(S(=O)(=O)Nc2nccs2)cc1 | 10 nM | 92 AU
O=C(O)CCCC[C@@H]1SC[C@@H]2NC(=O)N[C@@H]21 | 10 nM | 256 AU
CCCCCCc1ccc(O)cc1O | 10 nM | 20 AU
O=C(OCc1ccccc1)c1ccccc1 | 10 nM | 88 AU
CC(=O)Oc1cccc2c1C(=O)c1c(OC(C)=O)cc(C(=O)O)cc1C2=O | 10 nM | 44 AU
CCC(=O)c1c(O)cc(O)cc1O | 10 nM | 60 AU
CC1=C(C(=O)O)N2C(=O)[C@@H](NC(=O)[C@H](N)c3ccc(O)cc3)[C@H]2SC1 | 10 nM | 108 AU
COc1cc(NS(=O)(=O)c2ccc(N)cc2)ncn1 | 10 nM | 44 AU
Nc1ccc(S(N)(=O)=O)cc1 | 10 nM | 164 AU
